Hit rate of the full screen: of about 53,000 sequences, about 3,700 (7%) were called active.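 The calls were made as follows: active = gene knockdowns whose robust z-score for IL-1 alpha signal is at least 2 or at most -2, so actives lie on both sides; inactive = the rest.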 Only a selection was taken, and actives are over-represented in it overall.
Assay: Components of the Cytosolic LPS Sensing Pathway: Gene Identification via Genome-wide siRNA Screen;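 also: robust z of the log signal after scaling to non-targeting control siRNA wells of the plate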
Settings: RAW264.7 macrophages, IL-1a HTRF, actives lie on both sides, screened at 100 nM (by protocol), cells primed 5 h with Pam3CSK4 first
Method in brief: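 Mouse macrophage line RAW264.7 is transfected with siRNA (100 nM final), grown 48h, primed with TLR ligand Pam3CSK4 5 h and given intracellular LipidA 24 h. IL-1a in supernatant is read by HTRF and viability by luminescence.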

z-score, active:
GGAAUUAUCUUCAUCCCUGTT against Abhd10 -4.79
GGCUCCUAUAUACUGAUCATT against Olfr1402 -2.65
GCGACUGUACAACGAAUUGTT against Clp1 3.34
GGAGAAGCAAAACUUUUAATT against Snrpa1 -2.87
GGUUAUUUGGAAGUGCUACTT against Esx1 2.81
GGCAAAUGAGAAACAGCAATT against Cxcl16 -2.23
GGCCCAUAUCUGCUCUCAUTT against Ssc5d -2.04
GGUUUUCAAAUGUCUAUCATT against Pithd1 2.37
GCUUCAACCCGGUCACACUTT against Kif6 2.81
GGUCCAGGUCUGAAUCUAGTT against Tra2b 2.48
CGUGGGACCUGGUAUGUAATT against Slc22a12 2.79
GCCUCGAUUGGCCACAUUUTT against Atp5l 4.61
GGCAGUUUCUUCUUCCAAATT against H1f1 2.89
GCCUAAACUACCCUUAUAGTT against Ocln 3.4
GUACAAGCCACUGGAUCUGTT against Smad6 5.56
GGCUCCAAGGGAUUUGGUUTT against Rbfox1 2.77
CCACAGACUCUUAAUUAGATT against Ap3b1 -2.14
GGGCUGUGGAAACAAUUUATT against Zpld1 2.32

z-score, inactive:
CGAGCUGUUAGAAUUCAGATT against Jakmip1 -0.818
GGUAGACUCUAGAUUAAGATT against Srrm2 -0.58
CCCUAAGUAUAGGAUCGGATT against Macroh2a1 -1.07
CCAGACACGCAUUGCGAAATT against H2-M2 0.357
GGCUGAGAACAUCAAAAAATT against Folh1 0.816
GCCCUGAACUACCUAGAAATT against Alg5 1.58
GGGAGACCGGCAAAAAAAATT against Pde1b 0.999
CGGCCUGGGUCCCGUGGACTT against Hs3st6 -1.18
CCGCCUAGCUGAUCUUGUGTT against Aldh1b1 -0.495
GGCCAGAGCAUUUUCUUCATT against Pif1 0.72
GGUGCUUUUUUUGGAUCAATT against Olfr507 -1.05
CCAUUUAUUUGGACUUGUATT against Lig4 0.303
CGAGCUCAGGUGAGAAAUUTT against Pfpl 0.924
GGAAGGUGGCUAUUUUAAUTT against Acsl3 -0.207
GGAAUCUAGAAGAAUCAUUTT against Gnao1 -0.42
GGCUUUUCAGACCAAGCUUTT against 3830406C13Rik 0.322
GGAGAAGUGGUAGAAACUGTT against Brd8 -1.3
GCAGUCUCACCUGAACAGATT against Eppin 0.43
GCACGAAUGCCUUUUUAGATT against Mphosph8 0.32
GCACCAUCGACUAAUCAAATT against 1700029J07Rik 1.12
CCUUAAGACCGGAUUUUUUTT against Cyp4f14 0.64
GGUAGAAGCAGAGUUACCATT against Spata32 -1.64
GCUCAGGCAAGACUCAUUGTT against Trim45 -0.57
GGACAACUUCAACAGCACUTT against Rab13 -1.31
GCUGAGUCCAUGUCUGUUGTT against Coro2a -0.119
GGUACCUGAGUCCAUCUCATT against Sntb1 -0.219
GGCAGCAGAGAACAAGAAATT against Serbp1 -1.43
GGACAGAAAGGUACCCUUATT against Slc30a5 0.461
GUUAUAGCGGCGAAGGUGUTT against Maml3 1.02
CCGCGUCUUGCUAUGGAAGTT against Baiap2l2 0.79
GGCCCAUUGUUUGAGCCCATT against A530013C23Rik -0.961
GCCCAAAAAGGAAUUAAUUTT against Pak3 -0.176
GGAAGAUUGAAAUAGGCGATT against Mecom -1.25
CCAGUUAAAAAGGUUCCAATT against Ccdc169 1.46
GCGUCAAAAUUAUCCGAAATT against Trnau1ap 0.124
GGAAAGGAAAAUCAACUUCTT against Usp14 0.0989
GCAGAUAGAAGACUGGAAUTT against 1700024G13Rik 0.424
GGACAGGUACUUUUCCCUGTT against Gnpda2 -1.19
GCAAAACAUUUCCUGUCUGTT against Zfp316 -0.555
GCAUCGCAUAUUGGAAUGCTT against Lim2 0.366
GCCUCUCUGGUGAACUUAGTT against Ccar1 0.0406
GGAUCUGGACUUAAUGCUCTT against Tfeb -0.383
GGAUGAUCGGCACUAUAACTT against Otulin 1.81
GGGCUACCUCAGUUUAAACTT against Spic 0.763
GGACCAUAAAGUGUUACUATT against Tnrc6b 0.526
GGAACUUUUUCAGAGCUCUTT against Senp3 -1.6
GGACAUGGAUGACACUGAUTT against Tsr3 -1.99
CCUAGAAAGAGGACUCAGATT against Abhd12 -0.293
GCCUCUUAUUUGGUUACGATT against Best3 0.605
GGCUGUGCUACAGUUUCUCTT against Get4 -0.498
CCUUGUUGCUCUGUCGAUCTT against Grina 0.0669
CCCAUUAAGGUAUAAUAUCTT against Olfr855 -0.301
GGAUGUGGUUCAGAAGGCCTT against Stab1 -0.29
GGUGGUUAUGAUCUAUGAUTT against Dazap1 -1.43
GGAAUGCUUAGUGAAAUUUTT against Ahctf1 0.481
GGGAAGCCUUUUUUAUCGGTT against V1rb5 0.838
GGUGAUGAUGUCCAGAAGUTT against Kdm4d -0.913
GCCCUCUUGUGAUUAAGCATT against Esr1 -0.959
CCAACUCGUGAUUCUAGACTT against Tmed10 1.27
GGAUAUUUGGAGGACAACCTT against C1s1 0.0678
GGAUUUCAACAGACAGGUGTT against Paip2b 0.877
UGGUGAAUACCAGUCUAAUTT against Tnfrsf23 0.0551
GGAAACACCAUGAAGAUGATT against Atpif1 -0.0257
GGUCCAUUACGUGCGCUUATT against Cage1 -0.00235
GGAGUGAUUCAGUGAAAACTT against Iqcf3 -0.289
GGUGAUCCAGCUUUCUUGGTT against Tiaf2 -0.351
GGAUUACGGUGGGAUCAUGTT against Faxc -1.38
GGUGAUGCUUCUUGGAGACTT against Rab37 -0.59
GGUGGAGGUCUGGUUUAAGTT against Gsc -0.4
GGGAUUUUGAGUUUGAUGCTT against Zc3h10 -1.03
GGAAGAACCCUGCUACAUCTT against Mrpl37 0.764
CGAGGAUUUCUAUCCUGACTT against Ascc1 -0.764
GGAUCUAGAACAGAAAAUGTT against Stat3 -1.55
GCAGACAGAUCGCUUCAACTT against Dok4 -0.882
CCAUAUCCCUGUGGAAAAGTT against Manf -0.322
GCAGAUGCUUCGGUGAAAATT against Defb15 0.998
CCUGGAUGCAGGUUAAGCUTT against Dppa5a -0.817
GGCAAAUGUGGCCGUGUUUTT against Ccne1 0.175
GCCCUGGAAAGGAUGUUUGTT against Hba-a1 -0.607
CCUUUCAAGGAGAUAUAAUTT against Gcm2 0.65
GCUUUUUACAGGAUAUACATT against Zfp644 -0.143
GAAGGACACCCUUAUAUUUTT against Olfr1216 0.892
GGUCUUACCAACAGAACCCTT against Rad51ap1 1
GCAAAUGUUGCCCAUCGUGTT against Ppp2r1b 0.44
GGGACUGAGGACUACAUUCTT against Eif1b -1.17
GGUAGUUCAGAUCUGAUUUTT against Svep1 0.599
GGGUAUCAACCACUUUUUUTT against Serping1 2
GGGAAGCAAUAAGUCGCCUTT against Shc4 0.394
CCCAGACUCAGUUUUAACUTT against Spsb4 -1.88
GCUGGAUGGCCGUUUCAAATT against Fancd2os -0.00925
